Sampled rows, rich in hits. Any-hit rate of the full collection: about 1.3%.
TcdB GH inh = blocks C. difficile toxin B glycohydrolase activity | P18177 | hit rate 0.24% among 350,000 | inhibition, % at 9.99 µM | TcdB glycohydrolase enzymatic assay, plate reader; in the data active = inhibition above about 10%
Target sequence (P18177 whole entry, looked up): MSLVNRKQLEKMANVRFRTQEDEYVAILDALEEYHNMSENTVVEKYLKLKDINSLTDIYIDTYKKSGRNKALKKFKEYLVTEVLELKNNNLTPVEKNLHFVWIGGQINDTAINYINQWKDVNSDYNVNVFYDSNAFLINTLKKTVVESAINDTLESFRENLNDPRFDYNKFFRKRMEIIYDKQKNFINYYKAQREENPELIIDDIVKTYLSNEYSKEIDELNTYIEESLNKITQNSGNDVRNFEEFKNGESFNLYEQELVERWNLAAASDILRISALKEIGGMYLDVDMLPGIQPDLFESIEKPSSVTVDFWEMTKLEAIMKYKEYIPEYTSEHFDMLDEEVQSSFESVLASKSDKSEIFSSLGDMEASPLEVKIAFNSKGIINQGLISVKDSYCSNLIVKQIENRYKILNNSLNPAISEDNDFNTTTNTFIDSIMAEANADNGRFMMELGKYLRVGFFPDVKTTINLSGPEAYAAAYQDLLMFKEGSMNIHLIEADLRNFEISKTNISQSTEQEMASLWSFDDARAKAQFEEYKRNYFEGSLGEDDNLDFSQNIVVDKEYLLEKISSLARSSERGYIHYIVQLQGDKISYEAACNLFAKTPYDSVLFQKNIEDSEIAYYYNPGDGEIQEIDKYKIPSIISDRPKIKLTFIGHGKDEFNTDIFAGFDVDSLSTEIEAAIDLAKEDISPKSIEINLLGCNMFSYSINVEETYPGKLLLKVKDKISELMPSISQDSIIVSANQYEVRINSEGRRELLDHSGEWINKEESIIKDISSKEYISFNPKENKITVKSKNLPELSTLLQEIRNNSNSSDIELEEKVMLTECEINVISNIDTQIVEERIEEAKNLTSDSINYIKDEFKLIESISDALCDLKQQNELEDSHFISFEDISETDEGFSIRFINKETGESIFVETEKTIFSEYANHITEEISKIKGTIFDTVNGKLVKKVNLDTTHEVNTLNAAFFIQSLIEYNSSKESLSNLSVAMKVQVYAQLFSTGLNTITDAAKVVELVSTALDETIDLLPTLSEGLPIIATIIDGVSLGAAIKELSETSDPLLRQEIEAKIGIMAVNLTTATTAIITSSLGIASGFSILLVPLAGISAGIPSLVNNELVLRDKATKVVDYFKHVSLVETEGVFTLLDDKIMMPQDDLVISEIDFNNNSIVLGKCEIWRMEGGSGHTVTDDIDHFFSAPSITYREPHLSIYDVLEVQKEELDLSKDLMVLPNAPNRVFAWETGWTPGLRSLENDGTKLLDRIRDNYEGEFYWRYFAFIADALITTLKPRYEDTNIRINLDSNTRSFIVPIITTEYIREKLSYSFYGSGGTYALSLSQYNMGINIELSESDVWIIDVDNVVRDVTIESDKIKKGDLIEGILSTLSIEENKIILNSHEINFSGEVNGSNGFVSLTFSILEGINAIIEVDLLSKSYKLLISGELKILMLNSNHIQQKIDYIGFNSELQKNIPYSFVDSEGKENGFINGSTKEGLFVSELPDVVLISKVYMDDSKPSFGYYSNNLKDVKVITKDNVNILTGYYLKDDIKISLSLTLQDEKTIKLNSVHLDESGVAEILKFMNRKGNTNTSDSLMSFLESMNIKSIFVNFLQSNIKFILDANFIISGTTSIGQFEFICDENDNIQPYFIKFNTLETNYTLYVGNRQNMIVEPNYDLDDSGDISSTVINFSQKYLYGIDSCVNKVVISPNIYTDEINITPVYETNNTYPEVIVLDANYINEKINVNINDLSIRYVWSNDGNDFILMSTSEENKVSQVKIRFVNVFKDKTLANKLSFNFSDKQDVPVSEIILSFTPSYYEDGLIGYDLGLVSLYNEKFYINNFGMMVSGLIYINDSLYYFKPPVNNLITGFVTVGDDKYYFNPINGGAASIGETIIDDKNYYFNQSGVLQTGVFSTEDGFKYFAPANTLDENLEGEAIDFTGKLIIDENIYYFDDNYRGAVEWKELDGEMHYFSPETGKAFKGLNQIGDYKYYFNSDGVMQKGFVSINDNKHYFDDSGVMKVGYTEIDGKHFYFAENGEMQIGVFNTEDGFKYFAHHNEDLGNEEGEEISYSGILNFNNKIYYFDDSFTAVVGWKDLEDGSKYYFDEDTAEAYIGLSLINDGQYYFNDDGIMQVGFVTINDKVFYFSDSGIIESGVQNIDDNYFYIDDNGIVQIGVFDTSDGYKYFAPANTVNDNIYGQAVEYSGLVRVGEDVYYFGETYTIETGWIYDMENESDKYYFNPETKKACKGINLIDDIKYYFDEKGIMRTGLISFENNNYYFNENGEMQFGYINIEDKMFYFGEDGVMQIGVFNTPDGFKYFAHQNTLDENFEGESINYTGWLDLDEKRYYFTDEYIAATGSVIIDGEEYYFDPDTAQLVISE
CCHF vOTU inh = blocks the CCHF virus ovarian tumor domain protease; CCHFV vOTU protease, Pep-AMC fluorescence; inhibition, % at 11.5 µM; hit rate 0.55% among 370,000; in the data active = inhibition above about 30%; note: 0% = vehicle wells with enzyme and 100% = no enzyme wells
3CLpro inhibitor = SARS-CoV 3CLpro protease inhibition | P0C6X7 | recombinant SARS-CoV 3CLpro, quenched FRET peptide cleavage | inhibition, % at 6 µM | hit rate 0.14% among 290,000; in the data active = inhibition above about 12%
DUSP3 inh = inhibitors of human VHR1 phosphatase (DUSP3); P51452; AID 1654; recombinant VHR phosphatase, pNPP absorbance; hit rate 0.52% among 290,000; inhibition, % at 13.3 µM; in the data active = inhibition above about 50%
Vc quorum ag = inducers of Vibrio cholerae quorum light production without autoinducers. V. cholerae BH1578 lux reporter, luminescence, 6 h. activation, % at 18.7 µM. hit rate 0.16% among 350,000; in the data active = activation mostly above about 9.7%, no sharp cut-off
PriA SSB inh = blocks PriA binding to SSB C-terminal tail | inhibition, % at 33 µM | AlphaScreen SSBct-PriA binding, biotinylated peptide | hit rate 0.6% among 430,000; in the data active = inhibition mostly above about 37%, no sharp cut-off; inactive = mostly below about 20%;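 note: plate controls were negative control peptide for no effect and reference peptide for full effect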
Numbers without * were called inactive; i = inactive; x = no result given; ! = not active in a repeat.

SMILES	TcdB GH inh	CCHF vOTU inh	3CLpro inhibitor	DUSP3 inh	Vc quorum ag	PriA SSB inh
CSc1ncccc1C(=O)NCc1ccsc1	x	x	x	x	x	0.0
COc1ccc(-c2nc(C#N)c(N3CCc4ccccc4C3)o2)cc1OC	x	-7.3	-1.3	6.4	2.1	29.6
O=C(Nc1nnc(C2=COCCO2)o1)c1cccc(Cl)c1	x	x	x	x	x	2.0
Cc1nc2cc(OCc3cc(C(=O)NC(C)c4cnn(C)c4)no3)ccc2s1 (stereo not drawn)	0.0	28.1	1.2	51.1*	-1.2	-1.4
Cc1cc(C(=O)Nc2nc(-c3ccccn3)cs2)c(C)o1	x	x	x	x	x	82.4*
O=C(Cc1coc2cc(O)ccc12)NNC(=O)c1cccs1	19.4*	-3.7	x	x	0.9	6.8
Cc1ccc(SCC(=O)N(Cc2nc(-c3ccccc3)no2)C(C)C)cc1	x	10.5	1.3	-7.5	25.0*	-1.3
Cn1nc(C(=O)NCCn2nc(-c3ccccn3)n(C)c2=O)ccc1=O	x	x	x	x	x	5.0
COc1ccccc1NC(=O)c1ccc(C)c(S(=O)(=O)N2CCCCC2)c1	0.1	8.4	-4.4	52.9*	-0.3	-22.5
O=C(Nc1nnc(S(=O)(=O)Nc2ccccc2)s1)c1ccccc1Cl	-2.9	7.8	1.6	-2.4	-0.3	-0.2
Fc1ccccc1Nc1nc(-c2ccccn2)cs1	x	x	x	x	x	77.1*
CCOc1ccc(/C=N/N(C)c2ccccc2)cc1OC	x	6.9	-5.2	4.2	-0.7	x
CC(=O)Nc1ccc2ccccc2c1	x	x	-0.5	-4.6	i	-1.6
Cc1nnc(NC(=O)CCc2csc(NS(=O)(=O)c3ccccc3)n2)s1	x	x	x	x	x	-19.0
CN(C)c1ccc(NC(=O)Nc2csc3ccccc23)cc1	-2.2	-5.1	-3.5	-2.7	i	40.3*
Cc1cc2ccccn2c1C(=O)c1ccc(NN)c([N+](=O)[O-])c1	-7.6	14.9	5.7	16.7	-0.2	46.8*
COc1ccccc1/C=C(/CC(=O)NCc1ccc(F)cc1)c1nc2ccccc2s1	-1.2	21.7	1.2	1.7	-0.2	-21.9
O=C(NCCN1CCCCC1)Nc1cccc(F)c1	0.9	-5.2	-1.4	57.0*	-0.3	9.2
Cc1ccc(-n2c(C)cc(=O)cc2C)cc1[N+](=O)[O-]	-0.8	-2.9	-5.5	-5.1	24.9*	-4.2
Cc1cc(NC(=O)C2CC2)n(-c2nc3ccc(F)cc3s2)n1	x	x	x	x	x	-15.0
COCCn1c(-c2ccc(OC)cc2)cnc1SCC(=O)Nc1nnc(C)s1	x	x	x	x	x	-8.0
O=C(COc1ccccc1)Nc1nc2c(s1)-c1cccc3cccc-2c13	x	x	x	x	x	42.0*
COc1cccc2sc(N3CCN(C(=O)C4CCN(S(C)(=O)=O)CC4)CC3)nc12	x	x	x	x	x	-12.0
Cc1cccc(-c2nc(CSc3nc4c(c(=O)[nH]3)CCC4)c(C)o2)c1	0.2	-6.8	-1.5	-3.6	-0.3	96.5*
COc1ccccc1C1CCN(C(=O)C2CCCCC2)CC1	-4.0	9.2	1.2	1.6	i	41.1*
SMILES	TcdB GH inh	CCHF vOTU inh	3CLpro inhibitor	DUSP3 inh	Vc quorum ag	PriA SSB inh
CC1CC(C)CN(c2oc(-c3ccccc3F)nc2C#N)C1 (stereo not drawn)	1.6	-30.0	3.5	22.2	0.6	49.8*
CCCOc1ccc(C(=O)Nc2ccc(C)cc2[N+](=O)[O-])cc1	x	6.5	1.7	-0.2	-0.4	-3.1
COc1cc(Cl)ccc1OCc1cc(C(=O)N2C[C@@H]3CCC[C@H]2C3)no1	0.4	-0.3	-1.3	2.5	-0.7	-11.7
O=C(NC1(c2nc(-c3cccnc3)no2)CCCCC1)c1ccc[nH]c1=O	x	x	x	x	x	-10.0
c1ccc(-c2nn[nH]n2)nc1	-1.0	1.3	-0.3	10.0	-0.5	107.0*!
COc1ccccc1NC(=O)NNC(=O)CCN1CCOCC1	0.7	-2.2	-3.8	56.7*	0.0	-8.0
COc1ccc(Cl)cc1C(=O)Nc1cccc(-c2ccc3nnc(C)n3n2)c1	x	x	x	x	x	-2.0
O=[N+]([O-])c1ccccc1/C=N/N1CCN(Cc2ccccc2)CC1	0.7	-2.2	-0.6	58.3*	-0.7	x
CC(NC(=O)NC(=O)c1cccc(Cl)c1)c1ccccc1 (stereo not drawn)	1.4	10.3	-1.7	-5.4	i	8.2
COc1ccc(C)cc1Nc1n[n+](-c2ccccc2)c(-c2cc(OC)c(OC)cc2Br)s1	0.6	6.7	4.4	29.1	-0.7	57.6*
COc1cccc(NC(=O)c2cc(-c3ccco3)nc3c2c(C)nn3C2CCS(=O)(=O)C2)c1 (stereo not drawn)	x	x	x	x	x	11.0
Cc1ccc(Nc2cnn(C34CC5CC(CC(CC(=O)O)(C5)C3)C4)c(=O)c2Cl)cc1	-0.3	7.8	12.2*	-6.4	3.7	-8.8
Cc1ccc(S(=O)(=O)NCc2ccc(C(=O)N3CCN(c4ccccc4)CC3)cc2)cc1	2.4	13.2	1.1	52.7*	i	4.2
Cc1ccc(-c2c(C(=O)O)c(C(=O)O)c3n2CSC3)cc1	0.6	4.1	1.0	x	-1.4	72.8*
Cc1ccc(S(=O)(=O)N2CCN(CCNC(=O)c3cccs3)CC2)cc1	x	x	x	x	x	-4.0
COC(=O)Cc1cc(=O)n(-c2nc3ccccc3[nH]2)[nH]1	0.4	13.4	-0.1	22.0	i	74.6*
Nc1c(C(=O)Nc2cccc(C(F)(F)F)c2)sc2nc3c(cc12)C(=O)CCC3	x	x	x	x	x	-18.0
CCOc1cc(/C=C\c2nc(O)c([N+](=O)[O-])c(=O)[nH]2)ccc1OC(C)C	0.3	-4.4	1.6	-8.2	-7.7	-15.1
NC(=O)c1oc2ccccc2c1NC(=O)c1cccc(C(=O)Nc2c(C(N)=O)oc3ccccc23)n1	x	x	x	x	x	-14.0
Cc1c(Br)c([N+](=O)[O-])nn1C(C)C(=O)Nc1ccc2c(c1)OCO2 (stereo not drawn)	0.0	-1.4	-0.3	23.7	55.2*	-5.8
COc1cc(OC)cc(C(=O)Nc2cc(C)nn2-c2nc3c(F)cccc3s2)c1	x	x	x	x	x	-17.0
Cc1c(C(=O)N/N=C/C(C)C)[nH]c2ccc([N+](=O)[O-])cc12	0.0	2.9	-4.6	55.6*	-0.2	x
CCN(CC)C(=O)CSc1nnc(-c2ccco2)o1	x	-3.8	-5.5	8.9	x	-7.1
CCCC(=O)Nc1[nH]c(=S)c(C#N)c(-c2ccc(OC(=O)CCC)cc2)c1C#N	x	x	x	x	x	97.0*
COc1ccc(OC)c(S(=O)(=O)Nc2cccc3c(O)cccc23)c1	1.8	-6.5	x	x	-0.8	10.1
SMILES	TcdB GH inh	CCHF vOTU inh	3CLpro inhibitor	DUSP3 inh	Vc quorum ag	PriA SSB inh
O=C(C[C@@H]1CC[C@H]2[C@@H](COC[C@@H](O)CN2Cc2ccc(Oc3ccccc3)cc2)O1)Nc1nccs1	26.7*	x	x	x	x	x
O=C(Cn1c(=O)oc2ccccc21)NCCCn1ccnc1-c1ccccc1	x	x	x	x	x	4.0
O=C(NCC1CCCO1)C(c1ccco1)N(Cc1ccc(F)cc1)C(=O)CN1C(=O)c2ccccc2S1(=O)=O (stereo not drawn)	0.9	-5.5	0.0	58.5*	-0.4	-6.7
NC1=NC2(CCCCC2)N(c2ccc(F)cc2)C(N)=N1	x	12.4	-3.3	52.9*	-2.0	-5.8
Cc1cccn2c(=O)c3cc(C(=O)NCc4ccc(F)cc4)c(=N)n(CC4CCCO4)c3nc12 (stereo not drawn)	0.7	-237.5	-4.8	55.5*	i	5.1
Cc1nn(-c2ccccc2)c(Cl)c1/C=N/Nc1nc2ccccc2[nH]1	1.2	-3.7	0.7	18.1	-0.3	x
Cn1c(SCC(=O)Nc2ccc3nc(SCC(=O)NC4CC4)sc3c2)nnc1-c1ccccc1	x	-7.2	2.1	-12.5	-0.2	-15.5
CC(C)NC(=O)CSc1cccc2cccnc12	x	x	x	x	x	34.1
